Assay outcomes: PubChem BioAssay, National Center for Advancing Translational Sciences (NCATS)
Most compounds without a hit are left out; they make up all but 3.1% or so of the library.
EPAC2 antag = human EPAC2 antagonism, validation | Q8WZA2 | EPAC2 Rap1B BODIPY-GDP exchange, fluorescence | Potency, µM (titrated, usually from 112 µM), usual class: inhibitors | actives 1.7% (n = 16,000) | AID 1645886; further: nearly all actives have a fitted effect of over 40% in size
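Normalized against a 6.5 mM cAMP agonist control, compounds were tested on 100 nM EPAC2 exchanging Rap1B-bound BODIPY-GDP (250 nM) for 50 uM GDP. Fluorescence drop (ex 480, em 540 nm) was tracked at room temperature over 30 min at 5-min intervals.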
EPAC1 ag val = validation of human EPAC1 agonists. O95398. Potency, µM, actives largely listed as activators. EPAC1 Rap1b BODIPY-GDP exchange, fluorescence. actives 1% (n = 16,000); further: nearly all actives have a fitted effect of over 70% in size
A number is an active result; . = inactive; ? = inconclusive; ! = repeats disagree. The call rests on the fitted dose curve; in most records, active means well fitted curve in the direction sought with a large enough effect; inconclusive means small, poorly fitted or top-dose-only effect, or another doubt; inactive means no such curve, though single readings can be large; an effect the other way counts as inactive or inconclusive.

SMILES	EPAC2 antag	EPAC1 ag val
O=C(O)[C@@H]1C[C@H](CP(=O)(O)O)CCN1	.	.
COc1ccc(C(=O)N2CCC3(CCCN(c4ccccc4)C3)CC2)cc1	.	.
CCOC(=O)C[C@H]1c2ccc(C(F)(F)F)cc2S(=O)(=O)N1c1cccc(OC)c1	44.7µM	.
COc1cccc(Nc2ncc3nc(-c4ccc(Cl)cc4)c(=O)n(CCC#N)c3n2)c1	?	.
COc1cccc(Nc2ncc3nc(C)c(=O)n(C[C@H]4CCCO4)c3n2)c1	.	.
CCCCCCCC(=O)CC[C@@H]1[C@@H](C/C=C\CCCC(=O)OC(C)C)[C@@H](O)C[C@H]1O	?	.
COC(=O)N1CCC2(CC1)CCN(c1cccc(-c3ccccc3)c1)CC2	.	100µM
COc1ccc(C(=O)N2CCC3(CC2)CN(c2cccc(-c4ccccc4)c2)C3)cc1	.	112µM
CC1(C)C(OC(=O)CCC(=O)O)CC[C@]2(C)C1CC[C@@]1(C)C2C(=O)C=C2[C@@H]3C[C@@](C)(C(=O)O)CC[C@]3(C)CCC21C (stereo partly specified)	3.98µM	?
Cc1ccc2ncc(C)c(/C=C/c3ccc(N(C)C)cc3)c2c1	.	.
CCCCCCCCCCCCCC[N+](C)(C)Cc1ccccc1	.	.
CC1(C)[C@@H](O)CC[C@]2(C)[C@H]3C(=O)C=C4[C@@H]5C[C@@](C)(C(=O)O)CC[C@]5(C)CC[C@@]4(C)[C@]3(C)CC[C@@H]12	1.58µM	.
COc1ccc2[nH]cc(CCNc3ncnc4ccc(-c5cccc(C#N)c5)cc34)c2c1	.	.
NC(=O)[C@@H]1C[C@]2(NC(=O)NC2=O)c2cc(F)ccc2O1	.	.
Cc1onc(-c2ccccc2)c1C(=O)NCCN1Cc2ccccc2OC(c2ccsc2)C1 (stereo unspecified)	.	.
O=c1c(-c2ccc(Cl)cc2)nc2cncnc2n1Cc1ccccc1Cl	.	112µM
CCCCCCCC[N+](C)(C)CCCCCCCC	.	.
CCOC(=O)C1=C(C)NC(C)=C(C(=O)OCC)C1c1ccccc1C=CC(=O)OC(C)(C)C	.	.
c1cncc(OC2CCN(Cc3ccc4c(c3)CN(Cc3ccc5c(c3)OCCO5)CCO4)CC2)c1	.	.
COC(=O)[C@@H]1CCCN1Cc1ccc2c(c1)CN(Cc1cccn1-c1ccc(Cl)cn1)CCO2	.	.
Cc1ncsc1CCC(=O)N1CCCC(c2nc(-c3ccncc3)ncc2-c2ccccc2)C1 (stereo unspecified)	.	.
CN(Cc1ccco1)c1ncnc2ccc(-c3ccoc3)cc12	45µM	.
COc1ccc(-c2nc3cnc(Nc4ccccc4)nc3n(CCC#N)c2=O)cc1	.	112µM
Cn1nccc1C(=O)NCC1CCC2(CCN(Cc3ccc(-c4ccc(Cl)cc4)o3)CC2)O1 (stereo unspecified)	.	.
O=S1(=O)CCO[C@H]2Cc3ccccc3[C@H]2N1Cc1cccc(F)c1	?	.
SMILES	EPAC2 antag	EPAC1 ag val
CCC(=O)OC(OP(=O)(CCCCc1ccccc1)CC(=O)N1C[C@H](C2CCCCC2)C[C@H]1C(=O)O)C(C)C (stereo partly specified)	.	.
Nc1ncnc2c1nc(Br)n2C1OC2COP(=O)(O)O[C@@H]2C1O (stereo partly specified)	1.26µM	0.447µM
COCCn1c(=O)c(-c2cccs2)nc2cnc(OC)nc21	.	.
COc1ccc(Oc2ncc3nc(C)c(=O)n(Cc4cccs4)c3n2)cc1	?	112µM
Oc1ccc(Cl)cc1Cc1cc(Cl)ccc1O	89µM!	?
CN(C)c1ccc(/C=C/c2c(Cl)cnc3ccccc23)cc1	.	100µM
Cc1ccc(C(=O)Nc2cccc(-c3nc(CNC(=O)c4ccc(F)cc4Cl)c(C)o3)c2)s1	.	.
COc1ccccc1CNc1nc(-c2ccc(N(C)C)cc2)nc2ccccc12	.	?
COCC(=O)Nc1cc(C(=O)N2CCC(c3ccccc3)CC2)cc2nc(-c3ccccc3)n(C)c12	?	.
COc1ccccc1CCNc1ncnc2sc(C(=O)N3CCCC3)c(C)c12	.	.
Cc1nc2ccccc2nc1CN1CCOc2ccc(C3(O)CCN(c4ccccc4F)CC3)cc2C1	.	.
COc1cc(OC)c(/C=C/c2ccc3ccccc3n2)c(OC)c1	.	?
CC(c1ccon1)N(C)C(=O)c1cnn(-c2ncc3c(n2)-c2ccccc2CC3)c1C1CC1 (stereo unspecified)	.	.
Cc1cc2c(c(-c3nc4ccccc4s3)c1)OC(CNC(=O)CCc1cccnc1)C2 (stereo unspecified)	?	.
O=S1(=O)CCOC[C@H](CC2CCCCC2)N1Cc1cccc(C(F)(F)F)c1	18µM	.
C#C[C@]1(OC(C)=O)CCC2C3CCC4=CC(=O)CCC4C3CC[C@]21C (stereo partly specified)	79.4µM	.
CCCCCCC[n+]1ccc(/C=C/c2c[nH]c3ccccc23)cc1	.	100µM
C#C[C@]1(O)CC[C@H]2[C@@H]3CCc4cc(O)ccc4[C@H]3CC[C@@]21C	.	.
CCOC(=O)C[C@H]1c2ccccc2S(=O)(=O)N1Cc1cc(OC)c(OC)c(OC)c1	.	.
Cc1onc(-c2ccc3c(c2)OCO3)c1-c1ccc2[nH]ccc2c1	?	100µM
O=C(c1cccc(F)c1)N1CCC2(CC1)CCN(c1cccc(-c3ccccc3)c1)CC2	.	.
Cc1nc2cnc(N(C)C)nc2n(Cc2cccs2)c1=O	.	.
O=S1(=O)CCO[C@H]2Cc3ccccc3[C@H]2N1Cc1cccc(C(F)(F)F)c1	28.2µM	.
Clc1ccccc1C(c1ccccc1)(c1ccccc1)n1ccnc1	11.2µM!	?
Cc1cccc2c(Nc3ccc4c(c3)OCO4)nc(CN3CCC(N4CCCCC4)CC3)nc12	.	.
SMILES	EPAC2 antag	EPAC1 ag val
CC(C)(C)NC(=O)[C@H]1CN(Cc2cccnc2)CCN1C[C@@H](O)C[C@@H](Cc1ccccc1)C(=O)N[C@H]1c2ccccc2C[C@H]1O	25.1µM	.
O=C(NNCNNC(=O)c1ccncc1)c1ccncc1	.	.
COc1cccc(Cn2c(=O)c(-c3cn(C)c4ccccc34)nc3cnc(N4CCOCC4)nc32)c1	.	.
CCCCCCCCCC[n+]1ccc(/C=C/c2c(C)[nH]c3ccccc23)cc1	.	25.1µM
C[C@H]1C[C@H]2[C@@H]3CCC4=CC(=O)C=C[C@]4(C)[C@@]3(F)[C@@H](O)C[C@]2(C)[C@@]1(O)C(=O)CCl	?	.
O=C(Oc1ccccc1)N1CCC2(CC1)CCN(c1cccc(-c3ccccc3)c1)CC2	.	.
COc1cc(=O)n2c(c1C(=O)N(C)Cc1cscn1)CCN(Cc1c(C)[nH]c3ccccc13)CC2	.	.
COc1ccc(C(=O)N2CCC3(CCCN(c4cccc(-c5ccccc5)c4)C3)CC2)cc1	.	100µM
CC(C)(C)CC(C)(C)N=C1Nc2ccc(Cl)cc2NC12C[C@H]1CCC(=O)N3CC[C@@H](C2)[C@@H]13 (stereo partly specified)	?	.
CN(Cc1ccco1)c1ncnc2ccc(-c3cccnc3)cc12	.	.
Cc1ccccc1-c1ccc2ncnc(N(C)Cc3ccco3)c2c1	20µM	100µM
O=C(c1cccc(F)c1)N1CCC2(CC1)CN(c1cccc(-c3ccccc3)c1)C2	?	89.1µM
COCCn1c(=O)c(CCc2ccccc2)nc2cnc(Nc3cccc(OC)c3)nc21	.	112µM
